# Measurements taken from PubChem BioAssay AID504799 (The Scripps Research Institute Molecular Screening Center, 2011).
# The list shows a part of the results. Active and inactive are the calls of the source.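 How the source made its calls: active means mean activation over triplicate runs exceeds the adjusted cutoff derived for the parent primary screen (cut at about 19% in these data); inactive means the rest.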
# Test: fluorescence polarization artefacts, Cy5-IP20 alone – biochemical, triplicate, artefact control for PKA-R1A activator project, confirmation (AID 504799);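 further: no PKA protein present so any polarization rise reflects compound interference; 0% = tracer peptide mix alone and 100% = mix with added PKA catalytic subunit; higher means stronger polarization artifact and likely false positive in parent screen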
# Settings: Cy5-IP20 peptide alone, fluorescence polarization artifact counterscreen; at 11.4 µM; active compounds read high
row,Structure (SMILES),activation
1,COc1ccc(CNc2nnnn2C)cc1,3.5% (inactive)
2,COc1ccc(NC(=O)c2ccc(C#CC(C)(C)O)cc2)cc1,-2.01% (inactive)
3,Cc1ccc2nc3c(cc(C(=O)NCCc4ccccc4)c(=N)n3CC3CCCO3)c(=O)n2c1 (stereo not given),4% (inactive)
4,CCC(Oc1ccccc1C)C(=O)Nc1ccc(S(=O)(=O)Nc2cc(C)on2)cc1 (stereo not given),2.96% (inactive)
5,COc1ccccc1N1CC(C(=O)Nc2nnc(SCC(=O)NC(C)C)s2)CC1=O (stereo not given),-0.21% (inactive)
6,CN(C(=O)CSc1nnc(Nc2ccccc2)s1)C1CCS(=O)(=O)C1 (stereo not given),0.22% (inactive)
7,CCOc1cc(C(=O)Nc2c(C)ccc3nsnc23)cc(OCC)c1OCC,3.5% (inactive)
8,CCCC(=O)Nc1ncnc2c1ncn2[C@@H]1O[C@@H]2OP(=O)(O)OC[C@H]2[C@H]1OC(=O)CCC,0.15% (inactive)
9,N#Cc1ccccc1CN1C(=O)S/C(=C/c2cccn2-c2cccc(C(=O)O)c2)C1=O,19.3% (active)
10,O=C(Nc1ccc2c(c1)[C@@H]1C[C@@H](CC(=O)N3CCCCC3)O[C@@H](CO)[C@@H]1O2)NC1CCCCC1,3.18% (inactive)
